A word on the inhibition: it is the change of the read-out against control, counted positive when it falls.

Molecules are shown by their SMILES. Out of some 640,000 compounds screened, about 9,300 (1.5%) were called active. No stated cut-off is given here; in the data, active means inhibition above about 32%; inactive means the rest. Shown is part of a subset that was picked to be rich in actives.

The test is described as follows: TEAD-YAP interaction inhibition, primary screen, TEAD-YAP interaction inhibitor project, luminescence, HEK-TIYL cells (AID 1259422).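 Further: 0% = median of test compound wells and 100% = reference inhibitor wells.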 The note with it: TEAD-Gal4/YAP UAS-luciferase luminescence, at 9.12 µM, stronger effect = higher value.
Turning to `CCc1ccccc1Nc1cc(C)nc2ncnn12`, the inhibition is -7.4% (inactive).
Next, `Cc1cccc(N2C(=O)NC(=O)/C(=C\c3ccc(I)o3)C2=O)c1C`: -0.13% (inactive).
Regarding `Cc1cc(C(=O)N2CCN(c3cccc(Cl)c3)CC2)ccc1[N+](=O)[O-]`, the inhibition is 3.11% (inactive).
As to `COc1ccccc1-n1nc(C(=O)N2CCN(c3ccccc3)CC2)c2ccccc2c1=O`, the inhibition was 0.45% (inactive).
On to `Cc1cccc(N2CCN(C(=O)c3ccc4c(c3)C(=O)N(CCC3=CCCCC3)C4=O)CC2C)c1` (stereo not drawn), for which the inhibition is -3.98% (inactive).
With `Cc1ccc(CC(=O)Nc2ncccn2)cc1`, the inhibition was 1.2% (inactive).
Consider `COc1cccc(NC(=O)Cn2c3ccccc3c(=O)c3cc(Cl)ccc32)c1`, for which the inhibition was 1.55% (inactive).
With `COc1cccc(/C=N/Nc2ncnc3nc[nH]c23)c1OC`, the inhibition was 37.2% (active).
Consider `COC(=O)C1=C(C)NC(=O)/C1=C\c1cccc(OCc2ccccc2)c1`, for which the inhibition is -0.2% (inactive).
The result for `Cc1nnc(SCC(=O)c2ccc3c(c2)OCCO3)o1` reads -48.4% (inactive).
As to `CCC(=O)Nc1ccccc1-c1nnn(CC(=O)Nc2ccc(CC)cc2)n1`, the inhibition was 12.7% (inactive).
Regarding `COc1ccc(CNC(=O)CCc2c(C)nc3cc(-c4ccccc4)nn3c2C)cc1`, the inhibition was 2.84% (inactive).
As to `Ic1ccc2ncnc(NCCc3ccccc3)c2c1`, the inhibition is 32.8% (active).
On to `COc1ccc(-c2nc3sc(-c4ccc(OC)cc4)nc3s2)cc1`, for which the inhibition was -1.58% (inactive).
Regarding `O=C(CCCn1nnc(-c2ccccc2F)n1)c1ccc(O)cc1`, the inhibition is -5.05% (inactive).
In the case of `COc1ccc(-c2nnc(SCC(=O)NC(=O)NCc3ccco3)o2)cc1OC`, the inhibition is 12.3% (inactive).
`CC(=O)N(c1cccc(C)c1)C1SC(=O)N(c2cccc(C)c2)C1=O` (stereo not drawn): the inhibition is 3.53% (inactive).
The result for `COc1ccc(CCNc2nc(SCC#N)nc3ccccc23)cc1OC` reads -11.4% (inactive); that for `C=CCc1ccc(OCCN2CC(C)OC(C)C2)c(OC)c1` (stereo not drawn), -7.73% (inactive); that for `c1cc(-c2ccc(OC3CCNCC3)cc2)cs1`, -27.5% (inactive).
Next, `Cc1ccc(C)c(C(=O)Nc2ccc3c(c2)N(S(=O)(=O)c2ccc(F)cc2)CCC3)c1`: -2.68% (inactive).
Consider `CCN1C(=O)/C(=c2\sc3nc(-c4ccccc4)nn3c2=O)c2ccccc21`, for which the inhibition is -17.8% (inactive).
With `CCCNc1cc(-c2cccc(N)c2)ncn1`, the inhibition was -10.6% (inactive).
With `COc1ccc(Nc2ncnc3c2cnn3-c2ccc(OC)cc2)cc1`, the inhibition is -19.6% (inactive).
Take `COc1cc(C(=O)N/N=C\c2ccc(-c3cccc(C(=O)O)c3)o2)cc(OC)c1OC`: the inhibition was 64.9% (active).
In the case of `CCC(=O)N(CCO)Cc1cc2cc(CC)ccc2[nH]c1=O`, the inhibition was 10.6% (inactive).
Turning to `CC1CCCN(C(=O)CN2C(=O)c3ccccc3S2(=O)=O)C1` (stereo not drawn), the inhibition is 32.8% (active).
Next, `Cc1ccc(NC(=O)Cc2cccc3ccccc23)c([N+](=O)[O-])c1`: -15.6% (inactive); `O=c1cc(-c2ccccc2)[nH]c2nc(Cl)ccc12`: 50.5% (active).
In the case of `CSc1ccccc1NC(=O)Cn1nc(C)c([N+](=O)[O-])c1C`, the inhibition was -7.74% (inactive).
On to `CCOCCOC(=O)COc1ccc2c(C)cc(=O)oc2c1`, for which the inhibition is 3.62% (inactive).
As for `O=C(CNc1cccc(Br)c1)Nc1ccccc1C(=O)Nc1ccccc1`, the inhibition is 2.84% (inactive).
For `COc1ccc(OCCSc2nnc3nc(C)cc(C)n23)cc1`, the inhibition was 0.54% (inactive).
For the molecule `CCOC(=O)C1=C(c2ccc(OC)cc2)C(=O)c2ccccc2C1=O`, the inhibition is 96% (active).
Regarding `O=C(c1cccc(Cl)c1)N1CCN(c2ccc([N+](=O)[O-])c(N3CCOCC3)c2)CC1`, the inhibition was 13.5% (inactive).
`CC(C)(C)NC(=O)CCc1nc(-c2ccc(C(C)(C)C)cc2)no1`: the inhibition was 50.6% (active).
On to `CSc1cccc(NC(=O)c2ncn[nH]2)c1`, for which the inhibition was 4.68% (inactive).
With `Cc1cc(C)nc(NS(=O)(=O)c2ccc(N/C=C\C(=O)c3cccs3)cc2)n1`, the inhibition is 49.6% (active).
Take `Cn1c(/C(C#N)=C/c2ccccc2)nc2ccccc21`: the inhibition was 2.92% (inactive).
In the case of `COc1ccc(OCC(=O)Nc2nc3ccc(C)cc3s2)cc1`, the inhibition is -5.48% (inactive).
`CC(C)(C)c1ccc(C(=O)NNC(=O)C(=O)NCc2ccccc2)cc1`: the inhibition is -5.07% (inactive).
Regarding `CN(C(=O)c1cc(-c2ccc(O)cc2)on1)c1ccccc1`, the inhibition is 60% (active).
As to `Cc1cc(C)nc(SCC(=O)Nc2cc(C(=O)O)cc([N+](=O)[O-])c2)n1`, the inhibition is -2.98% (inactive).
Turning to `O=C1NC2(CCN(C(=O)C3CCN3C3CCCCC3)CC2)Nc2ccccc21` (stereo not drawn), the inhibition is 7.24% (inactive).
For `CC1=C(C#N)C(c2ccc(Cl)cc2Cl)C2=C(CC(c3ccccc3)CC2=O)N1` (stereo not drawn), the inhibition was 11.3% (inactive).
With `COC(=O)c1ccc(/C=C2/SC(N)=NC2=O)cc1`, the inhibition is 16% (inactive).
Turning to `O=C(NCCN1CCCCC1CO)c1ccc(OC2CCN(C(=O)C3CC3)CC2)cc1` (stereo not drawn), the inhibition is 1.44% (inactive).
As for `O=C(NC1CC1)C1CCN(C(=O)c2sccc2-n2cccc2)CC1`, the inhibition is 0.5% (inactive).
In the case of `COc1ccc2cc(C)c3nn(CN4CCOCC4)c(=O)n3c2c1`, the inhibition is 1.32% (inactive).
As for `COc1ccc(N=C2SC(C(=O)NCCc3ccccc3)CC(=O)N2CCc2ccc(OC)c(OC)c2)cc1` (stereo not drawn), the inhibition is 7.83% (inactive).
The result for `CC12CCC(C(=O)N(NC(=O)c3ccccc3O)C1=O)C2(C)C` (stereo not drawn) reads 74.3% (active); that for `COc1ccc(/C=C/C(=O)NCCOc2ccc(Cl)cc2)cc1OC`, -6.87% (inactive); that for `CC(=O)Nc1ccc(Nc2nc(Nc3ccncn3)nc3c2ncn3-c2ccsc2)cc1`, 6.4% (inactive).
`CCN1CCN(S(=O)(=O)c2ccc(F)c(C(=O)Nc3cccc(C)c3C)c2)CC1`: the inhibition is 3.75% (inactive).
Regarding `CCOC(=O)c1ccccc1NC(=O)/C=C/c1ccc(OC)cc1`, the inhibition is 4.72% (inactive).
Regarding `O=C(N/N=C/c1ccccc1Cl)C(=O)N/N=C/c1ccccc1Cl`, the inhibition was 9.07% (inactive).
The result for `CCc1ccccc1N(CC(=O)Nc1cccc(F)c1)S(C)(=O)=O` reads -13.9% (inactive); that for `COc1cc(OC)c(-n2c(C)cc(/C=C3/C(=N)N4C=CSC4=NC3=O)c2C)cc1Cl`, -0.88% (inactive).
With `O=C(N/N=C/c1ccc2c(c1)OCO2)C12CC3CC(CC(C3)C1)C2`, the inhibition was -46.5% (inactive).
As for `Nc1nc(Nc2nccc3ccccc23)nc2c1ncn2-c1ccsc1`, the inhibition is 53.2% (active).
Regarding `O=C(c1cc(N2CCOCC2)nc2ccccc12)N1CCN(c2cccc(Cl)c2)CC1`, the inhibition is -4.93% (inactive).
Next, `O=C(Nc1cc(Cl)cc(Cl)c1)c1cccs1`: -3.5% (inactive); `COc1ccc(-c2nc(C)cc(Nc3cc(OC)c(OC)c(OC)c3)n2)cc1`: 46.8% (active).
Turning to `COc1cc(C(=O)NC(=S)Nc2ccccc2O)cc(OC)c1OC`, the inhibition was 12% (inactive).
Consider `Cc1ccc(Nc2nc3nonc3nc2NNc2ccccc2)cc1Cl`, for which the inhibition was -9.84% (inactive).
On to `c1ccc(Nc2nc(N3CCOCC3)c3ccccc3n2)cc1`, for which the inhibition is 33.6% (active).
The result for `Cc1ccc(C)c2nc(SCC(=O)N3CC(=O)Nc4ccccc43)c(C#N)cc12` reads -2.34% (inactive); that for `Cc1ccnc(NC(c2ccc3cccnc3c2O)c2c(F)cccc2Cl)c1` (stereo not drawn), 34.7% (active); that for `Cc1ccc2oc(C(=O)Nc3ccccc3F)cc(=O)c2c1`, 4.72% (inactive).
For the molecule `Cc1ccc(-c2cncc(-c3cc(NCc4ccco4)nc(C)n3)c2)cc1`, the inhibition was -4.33% (inactive).
The result for `Cc1ccc(S(=O)(=O)N(CC(=O)N2CCCC2)c2ccc(Cl)cc2C)cc1` reads 2.4% (inactive).
Consider `Clc1ccc(-n2ncc3c(NC4CCCCC4)ncnc32)cc1`, for which the inhibition is 10.8% (inactive).
For `CCS(=O)(=O)N1CCN(c2cccc(Cl)c2)CC1`, the inhibition is 4.72% (inactive).
Next, `COc1cc(Nc2ccnc(Nc3ccc(N4CCOCC4)cc3)n2)cc(OC)c1OC`: 72.7% (active); `O=C(Nc1ccccc1)c1ccc(CSc2ccc(Cl)cc2)cc1`: 1.08% (inactive).
The result for `Cc1ccc(NC(=O)CSC2=C(C#N)C(c3ccc(F)cc3)CC(=O)N2)cc1` (stereo not drawn) reads 11.8% (inactive).
Take `COc1ccc(-n2nc3c(c2NC(=O)c2cccc(OC)c2OC)CS(=O)C3)cc1` (stereo not drawn): the inhibition was -1.38% (inactive).
Consider `COc1cc(C(=O)Nc2ccc3nc(N4CCN(c5ncccn5)CC4)cc(C)c3c2)cc(OC)c1OC`, for which the inhibition is 22.2% (inactive).
`Cc1ccc(N2CC(O)=C(c3nc4ccccc4n3C)C2=N)cc1C`: the inhibition was -5.77% (inactive).
With `CCCn1c(=S)[nH]c2cc(C(=O)NCCN(CC)CC)ccc2c1=O`, the inhibition is 12.2% (inactive).
On to `CCOc1ccccc1C1CC(=O)NC2=C1C(=O)CC(c1ccccc1Cl)C2` (stereo not drawn), for which the inhibition was 36.2% (active).
Regarding `C=CCNc1c(C)c(C)nc2cc(-c3ccc(OC)c(OC)c3)nn12`, the inhibition was -14.7% (inactive).
As for `CCOc1ccc(-n2c(-c3ccc4c(c3)OCCO4)c[n+]3c2CCCCC3)cc1`, the inhibition is 85.2% (active).
As to `O=[N+]([O-])c1ccc2cnn(-c3cccc(C(F)(F)F)c3)c2c1`, the inhibition was -0.71% (inactive).
In the case of `COc1cc(C=Nc2ccc(NC(C)=O)cc2)ccc1OC(=O)c1cccs1`, the inhibition was -6.6% (inactive).
Turning to `COc1ccc(-c2nc3ncnc(NCCc4ccc(O)cc4)c3[nH]2)cn1`, the inhibition is 58.2% (active).
Next, `CCOC(=O)c1c(NC(=O)CN2CCCC2)sc(C)c1-c1ccccc1`: 4.43% (inactive).
As for `CC(=O)Oc1ccc(N(C(C)=O)S(=O)(=O)c2c(C)cc(C)cc2C)cc1`, the inhibition was -4.17% (inactive).
As for `COc1ccc(N2CC(O)=C(c3nc4ccccc4c(=O)[nH]3)C2=N)cc1`, the inhibition is 0.42% (inactive).
On to `COc1ccccc1Nc1nc(-c2ccc(Cl)cc2)cs1`, for which the inhibition is -12% (inactive).
In the case of `CCN(CC)C(=O)C1CCCN(c2cc(NCc3ccccc3)ncn2)C1` (stereo not drawn), the inhibition was -14.4% (inactive).
In the case of `CCOC(=O)c1ccc(CN(Cc2ccc(Br)cc2)S(=O)(=O)c2cc(Cl)cc(Cl)c2)cc1`, the inhibition is 11.6% (inactive).
For the molecule `CCOC(=O)c1c(NC(=O)C(C)Sc2nnc(CNC(=O)c3ccc(Cl)cc3Cl)n2C)sc2c1CCCC2` (stereo not drawn), the inhibition is 5.37% (inactive).

For the origin of these results see PubChem BioAssay AID1259422 (The Scripps Research Institute Molecular Screening Center, 2018).
